Screening results as filed in PubChem BioAssay.
Beta apoptosis – beta cell apoptosis inhibition; INS-1E cytokine-induced death, ATP luminescence, 48 h; percent of positive-control rescue, neutral wells zero; protection from apoptosis, % (concentration not given with the values); actives 0.8% (n = 300,000); AID 435005;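 active means Every replicate reaches about 75%, or at least half do and their mean reaches it too, limit read from the data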;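 further: higher means more ATP so stronger rescue from cytokine killing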
aSyn UTR inh – MLPCN primary screen, SNCA 5' untranslated region; alpha-synuclein 5'UTR reporter, inhibitor activity; inhibition, % (tested at 7.5 µM); actives 0.82% (n = 300,000); AID 1813; in the data active means inhibition above about 60%;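 further: H4 neuroglioblastoma cells stably carrying SNCA 5'UTR luciferase fusion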
A1 inh – inhibitors of the anti-apoptotic protein A1, read as caspase activation. MEF A1-2A-BIM cells, Caspase-Glo 3/7 luminescence, 3 h; percent of clofoctol response, vehicle zero. caspase activation, % (concentration not given with the values). actives 0.066% (n = 330,000). AID 2462;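 active means over half of replicate activation scores above 10%, or exactly half above 10 with the replicate mean above 10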
CSC inhib – cancer stem cell inhibition | cancer stem cell-like cells viability, luminescence | inhibition, % at 7.5 µM | actives 1.1% (n = 300,000) | AID 2717; in the data active means inhibition above about 75%; tested in HMLE shEcad cells
Mdm2-MdmX inh – human Mdm2/MdmX binding inhibition. O15151+Q00987. SaOS-2 split-luciferase Mdm2/MdmX complementation, luminescence. inhibition, % at 8 µM. actives 3% (n = 330,000). AID 485346;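 active means inhibition of at least 50% at 8 µM in the primary screen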
Target sequence (O15151 whole entry, looked up): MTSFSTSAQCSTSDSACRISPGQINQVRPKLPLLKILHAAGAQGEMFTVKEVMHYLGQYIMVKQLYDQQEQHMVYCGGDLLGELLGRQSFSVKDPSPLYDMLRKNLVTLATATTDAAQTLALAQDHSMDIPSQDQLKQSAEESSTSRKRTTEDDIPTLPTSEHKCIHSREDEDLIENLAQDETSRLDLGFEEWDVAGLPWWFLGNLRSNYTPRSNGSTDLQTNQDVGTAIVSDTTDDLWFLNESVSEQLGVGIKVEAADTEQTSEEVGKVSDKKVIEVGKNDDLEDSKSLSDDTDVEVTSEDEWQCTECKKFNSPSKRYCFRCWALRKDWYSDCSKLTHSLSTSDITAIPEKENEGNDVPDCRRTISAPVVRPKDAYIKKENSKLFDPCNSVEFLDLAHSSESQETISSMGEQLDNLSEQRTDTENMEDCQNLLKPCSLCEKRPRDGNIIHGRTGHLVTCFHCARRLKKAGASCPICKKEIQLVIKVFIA
Target sequence (Q00987 whole entry, looked up): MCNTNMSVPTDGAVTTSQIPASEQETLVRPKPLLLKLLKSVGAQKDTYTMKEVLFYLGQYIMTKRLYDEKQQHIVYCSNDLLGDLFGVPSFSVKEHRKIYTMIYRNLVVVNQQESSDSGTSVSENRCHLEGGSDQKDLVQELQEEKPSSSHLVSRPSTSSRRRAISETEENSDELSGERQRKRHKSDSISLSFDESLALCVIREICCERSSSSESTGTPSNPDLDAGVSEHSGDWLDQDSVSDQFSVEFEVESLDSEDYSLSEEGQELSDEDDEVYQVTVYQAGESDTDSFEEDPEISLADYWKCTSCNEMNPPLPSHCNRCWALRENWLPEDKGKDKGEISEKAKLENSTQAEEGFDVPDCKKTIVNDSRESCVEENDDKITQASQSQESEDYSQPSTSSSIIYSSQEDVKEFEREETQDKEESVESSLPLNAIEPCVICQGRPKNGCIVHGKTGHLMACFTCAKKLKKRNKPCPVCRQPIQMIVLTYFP
Mdm2 MdmX conf – confirmation of human Mdm2/MdmX interaction inhibitors; shares compounds with Mdm2-MdmX inh; Mdm2-MdmX binding, luminescent assay; inhibition, % at 8 µM; actives 55% (n = 10,000); in the data active means inhibition above about 40%
FLuc counter – inhibits full-length luciferase, flagging false Mdm2/MdmX hits; SaOS-2 full-length luciferase counterscreen, luminescence; inhibition, % at 8 µM; shares compounds with Mdm2-MdmX inh; actives 77% (n = 6,200);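 active means mean inhibition at 8 µM reaching about 37%, which flags the compound as non-specific, limit read from the data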;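 further: p53-null SaOS-2 cells with luciferase driven by a doxycycline-inducible promoter; compound on cells about two nights before reading with doxycycline added after day one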
Of the large screens only hits and unclear results are named; the others gave an inactive call (follow-up assays come after a bar, where shown). Compounds with a hit are over-represented: about 4.1% of the library has one in this group of screens.

O=C(NC1CC1)c1sc2cc(Cl)ccc2c1Cl	none (no result: Beta apoptosis)
CCN(CC(=O)NCc1cccs1)C(=O)CCCOc1ccc(C(C)(C)C)cc1	none (no result: aSyn UTR inh, CSC inhib)
COc1cc(/C=N/NC(=Nc2ccc(C)cc2)c2nc3ccccc3s2)ccc1O	Mdm2-MdmX inh 83 (no result: CSC inhib) | Mdm2 MdmX conf 79 | FLuc counter 51
CCc1cccc2sc(N3CCN(C(=O)c4ccc([N+](=O)[O-])o4)CC3)nc12	Mdm2-MdmX inh 94 | Mdm2 MdmX conf 75 | FLuc counter 46
CCn1c(CC(=O)Nc2ccc(C)cc2)nnc1SCC(=O)N1CCOCC1	none
Cc1ccc(NC(=O)CCl)cc1S(=O)(=O)N1CCCCCC1	Mdm2-MdmX inh 97.2 | Mdm2 MdmX conf inactive
COc1ccc(Nc2nccc(-c3cccc(N)c3)n2)cc1	Mdm2-MdmX inh 65 | Mdm2 MdmX conf inactive
COc1ccc(N2CCc3c(C)nc4c(OC)cc(OC)cc4c32)cc1	Mdm2-MdmX inh 50.5 (no result: Beta apoptosis, CSC inhib) | Mdm2 MdmX conf inactive
COc1cc(OC)cc(C(=O)NCC(=O)OC2CCCCC2=O)c1 (stereo not given)	none (no result: aSyn UTR inh, CSC inhib)
CC1=CC(C)(C)n2c(O)c(N=NC(N)=S)c3cc(C)cc1c32	none
NNC(=O)c1[nH]c2ccc(Cl)cc2c1-c1ccccc1	aSyn UTR inh 77, Mdm2-MdmX inh 53 (no result: Beta apoptosis) | Mdm2 MdmX conf inactive
C=CCN=C1N[C@@H](c2cccc(C(F)(F)F)c2)C(C(=O)OC)=C(C)N1CC	none
CCc1cccc(CC)c1-n1c(SCC(=O)N2CCc3ccccc32)nc(O)cc1=O	none (no result: aSyn UTR inh, CSC inhib)
COc1cccc(NC(=O)c2ccccc2NS(C)(=O)=O)c1	none (no result: Beta apoptosis)
CC(=O)NS(=O)(=O)c1ccc(NC(=O)c2cc(-c3cccs3)nc3ccccc23)cc1	none
CC(C)(C)OC(=O)N[C@H]1C=C[C@@H](OC(=O)CC(=O)OCC(F)(F)F)C1	none (no result: Beta apoptosis, aSyn UTR inh, A1 inh, CSC inhib)
Cc1cc(C)c(/C=N/NC(=O)c2nnn(-c3nonc3N)c2CN2CCC(C)CC2)c(C)c1	none
Cc1cccc(CS(=O)(=O)c2nnc([C@H](Cc3ccccc3)NC(=O)OC(C)(C)C)o2)c1	CSC inhib 95, Mdm2-MdmX inh 97 | Mdm2 MdmX conf 56 | FLuc counter 54
C/C(=N\NC(=O)c1c(C)nc2ccccn12)c1ccc(O)cc1O	Beta apoptosis 88, aSyn UTR inh 84, Mdm2-MdmX inh 74 | Mdm2 MdmX conf 78 | FLuc counter inactive
O=C(CCn1c(=O)sc2ccccc21)NC1CCCCC1	none
COc1ccc2c(c1)c(C(=O)N/N=C/c1ccc(Br)cc1)c(C)n2C	Mdm2-MdmX inh 56 (no result: Beta apoptosis) | Mdm2 MdmX conf inactive | FLuc counter 54
O=C(NNC(=O)c1ccccc1O)c1cccc(Br)c1	none
CCC(C)(C)c1ccc(OCCCC[n+]2ccccc2)c(C(C)(C)CC)c1	Beta apoptosis 114, CSC inhib 105, Mdm2-MdmX inh 84 | Mdm2 MdmX conf 94 | FLuc counter 56
Cc1ccc(C)c(OCC(O)CN2CCC(Cc3ccccc3)CC2)c1 (stereo not given)	none
CCOC(=O)C(C)/C(C)=N/NC(=O)c1cc2ccccc2cc1O (stereo not given)	Beta apoptosis inconclusive, aSyn UTR inh 62, Mdm2-MdmX inh 82 | Mdm2 MdmX conf 81 | FLuc counter 56
CCOc1cc(CNCCO)cc(Br)c1OCc1ccccc1Cl	Mdm2-MdmX inh 68 | Mdm2 MdmX conf inactive
NC(=O)c1ccc(N=Nc2c(-c3ccccc3)[nH]n(-c3ccccc3)c2=O)cc1	Mdm2-MdmX inh 93 | Mdm2 MdmX conf 85 | FLuc counter 108
Cc1ccc2c(c1)C(=O)C(=O)N2Cc1ccc(Br)cc1	A1 inh 5.9, Mdm2-MdmX inh 65.7 (no result: aSyn UTR inh, CSC inhib) | Mdm2 MdmX conf 63.2 | FLuc counter 73.7
COc1c(O[C@@H]2O[C@H](CO)[C@@H](O)[C@H](O)[C@H]2O)cc2c(c1OC)-c1ccc(SC)c(=O)cc1C(NC(C)=O)CC2 (stereo not given in full)	none (no result: Beta apoptosis, aSyn UTR inh, A1 inh, CSC inhib)
O=C(NC(Cc1c[nH]c2ccccc12)C(=O)Nc1ccc(F)cc1)c1cccs1 (stereo not given)	Mdm2-MdmX inh 86 | Mdm2 MdmX conf 71 | FLuc counter 70
CN(c1cccc(NC(=O)CN(c2ccc(F)cc2)S(C)(=O)=O)c1)S(C)(=O)=O	none
CN1C2CCC1/C(=C\c1ccccc1F)C(=O)/C2=C/c1ccccc1F	Mdm2-MdmX inh 59 | Mdm2 MdmX conf 41 | FLuc counter inactive
CN(C(=O)COC(=O)CNC(=O)c1ccc(C(C)(C)C)cc1)c1c(N)n(Cc2ccccc2)c(=O)[nH]c1=O	none (no result: CSC inhib)
COc1ccc2cc(C3CC(c4cccs4)=NN3C(C)=O)c(Cl)nc2c1 (stereo not given)	Mdm2-MdmX inh 54.8 | Mdm2 MdmX conf inactive
COc1ccc(-c2cc(C)no2)cc1S(=O)(=O)N1CCN(c2cccc(C)c2)C(C)C1 (stereo not given)	Mdm2-MdmX inh 52.9 | Mdm2 MdmX conf 45.0 | FLuc counter 61.4
Nc1ncnc2c1ncn2[C@@H]1O[C@H](CNC(=O)[C@H](N)Cc2cscn2)[C@@H](O)[C@H]1O	none (no result: Beta apoptosis, aSyn UTR inh, A1 inh, CSC inhib)
Cc1cccn2c(=O)c3cc(C(=O)NC4CCCC4)c(=N)n(Cc4ccc(F)cc4)c3nc12	none
Cc1cccc(CCNS(=O)(=O)c2ccc3c(c2)NC(=O)C(C)S3)c1 (stereo not given)	none
Cc1ccc(Nc2c([N+](=O)[O-])ccc3nonc23)cc1C	none
O=C(COc1ccc(S(=O)(=O)N2CCOCC2)cc1)Nc1ccccc1Cl	none
Cc1ccc(C(=O)Nc2ccccc2N2CCCCC2)cc1	none (no result: Beta apoptosis, CSC inhib)
COc1cccc(N(CC(=O)N2CCCCCC2)S(C)(=O)=O)c1	none
FCCCOc1ccc(-c2nccc(-c3ccccn3)n2)cc1	none
CC(C)Cc1nc2sc3c(NCc4ccco4)ncnc3c2c2c1COC(C)(C)C2	none
O=C(c1ccc(Cl)c(Cl)c1)N1CCC(=O)N(C(COCc2ccc(Cl)cc2)Cc2ccccc2)CC1 (stereo not given)	Mdm2-MdmX inh 52.3 | Mdm2 MdmX conf inactive
COc1ccccc1N=c1oc2c(OC)cccc2cc1C(=O)NCc1ccco1	Mdm2-MdmX inh 51 | Mdm2 MdmX conf inactive
CN1/C(=C\C=N\NC(=O)c2cccnc2)C(C)(C)c2ccccc21	none
Cc1ccc(-c2nc3c(c(SCC(=O)N4CCOCC4)n2)COC(C)(C)C3)cc1	none
Cn1c(=O)n(C)c2cc(/C=C3/NC(=O)N(Cc4ccccc4)C3=O)ccc21	Mdm2-MdmX inh 50.7 | Mdm2 MdmX conf inactive | FLuc counter 87.7
